Consider 40 compounds from PubChem BioAssay (Tox21).

Inconclusive results are not listed. A number with no mark means an inactive call. Calls of active or inactive are those of the source. Calls come from the whole dose curve; as a rule, active = well fitted activation curve with a large enough effect in the signal ratio in the repeat runs (not every such curve was filed as active); inconclusive = weak or mixed curves; inactive = flat fitted curve, though single readings scatter; the % refers to the signal ratio.
% is set by controls: 0 for no effect and ±100 for the full control effect.

A short description of this assay: qHTS assay to identify small molecule agonists of H2AX (AID 1224845). The following applies: CHO-K1 phospho-H2AX Ser139 HTRF, 3 h; series mostly up to 154 µM. The text has this:
National Center for Advancing Translational Sciences [NCATS]
NIH Chemical Genomics Center [NCGC]
U.S. Environmental Protection Agency [EPA]
National Institutes of Environmental Health Sciences [NIEHS]
National Toxicology Program [NTP]
U.S. Food and Drug Administration [FDA]
HTRF phospho-H2AX (Ser139) assay (Cisbio Bioassays, US) enables the quantitative detection of the histone variant H2AX when phosphorylated on serine 139. When double-stranded DNA breaks, either by ionizing radiation or endogenous physiological processes, H2AX becomes phosphorylated at Ser139. This phospho-Ser139 serves as a sensitive biomarker for the detection of such breaks, localizing the site of DNA repair. So, HTRF phospho-H2AX Ser139 is a pertinent assay to study genome stability, the cell cycle, DNA repair, and it serves as a biomarker for cancer, and to understand aging. Wild type CHO-K1 cells were used to identify the inducers of Phospho-H2AX Ser 139 from the Tox21 10K compound collections.
Tox21 Assay Protocol Summary:
The CHO-K1 cells suspended in culture medium containing 10% FBS were dispensed at 1000 cells/ 3 ul/well in 1536-well white wall/solid bottom plates (Greiner Bio-One North America, NC) using a Multidrop Combi (Thermo Fisher Scientific Inc., Waltham, MA). After the assay plates were incubated at 37C overnight, 23 nl of compounds at 15 concentrations (from 5-48 columns) or positive control (from 1 to 4 columns) were transferred to the assay plates using a Pintool station (Wako, San Diego, CA) into each well resulting in a final DMSO concentration of 0.76%. After 3hr incubation at 37C, 1 uL/well Supplemented Lysis buffer (diluted 100 fold blocking reagent in lysis buffer) (HTRF Phospho-H2A.X (S139) Assay kit from Cisbio US Inc., Bedford, MA) was added using a Flying Reagent Dispenser (FRD) (Aurora Discovery, CA). After 10sec spin at 1000 rpm in a plate centrifuge, the assay plates were incubated at room temperature for 30 min. Then followed by the addition of 1 uL/well detection buffer (containing a mixture of two antibodies, one labeled with cryptate, Anti pH2AX (S139)-K and another labeled with d2, Anti H2AX-d2) using FRD. After incubation at room temperature for 24 hr, the time resolved fluorescence at excitation 320 nm and emissions at 665 nm and 620 nm was measured using an Envision plate reader (PerkinElmer, Waltham, MA).
Background: In qHTS, concentration-response curves come from the screen itself.
Consider `C=Cc1ccccn1`, for which the call was inactive. Turning to `CN(C)C(=O)CNC(=O)Cc1ccccc1`, the result was inactive. Take `CCNC(=O)C1CC(C)CCC1C(C)C` (stereo not given): the compound was called inactive. Still for that read-out and setting: the result for `CCCCNC1CC(C)(C)NC(C)(C)C1` reads “inactive”.

For `O=C(Nc1ccc(Cl)c(Cl)c1)C1CC1`, the call was inactive.

Regarding `CN1CCN(CC(=O)N2c3ccccc3C(=O)Nc3cccnc32)CC1`, the activation (H2AX phosphorylation) is 2.24% [at 14 µM]. `CCOCCOCCOCC`: the compound was called inactive. On to `O=C(O)Cc1ccc(Cl)cc1Cl`, for which the compound was called inactive. Consider `CNS(=O)(=O)CCc1ccc2[nH]cc(C3CCN(C)CC3)c2c1`, for which the call was inactive. As for `CN(C)c1ccc(C=O)cc1`, the result was inactive. As for `Cc1cccc(OCC(O)CNC(C)(C)C)c1C` (stereo not given), the outcome was inactive. For `CCCCCCN`, the call was inactive. For the compound `C=C1CC/C=C(\C)CC[C@@H]2[C@@H]1CC2(C)C`, the compound was called inactive.

With `CCCCN`, the outcome was inactive. For the compound `CC(C)(C)OC(=O)c1ccc(O)cc1`, the outcome was inactive. Same read-out and setting: with `CCCCCCCCC1CCC(=O)O1` (stereo not given) the entry was “inactive”. Consider `COc1nccnc1NS(=O)(=O)c1ccc(N)cc1`, for which the compound was classed as inactive. Same read-out and setting: the result for `Cc1ccccc1C(=O)Nc1ccc(C(=O)N2CCCC(N(C)C)c3ccccc32)cc1` (stereo not given) reads “inactive”; that for `COc1ccc(S(=O)(=O)N2c3ccc(Cl)cc3[C@@](O)(c3ccccc3Cl)[C@H]2C(=O)N2CCC[C@@H]2C(N)=O)cc1OC`, “inactive”. Take `CC1=C(C(=O)O)N2C(=O)[C@@H](NC(=O)[C@H](N)c3ccc(O)cc3)[C@H]2SC1`: the compound was classed as inactive. For `CCOC(=O)c1ccc(OC(=O)CCCCCN=C(N)N)cc1`, the outcome was inactive.

As for `COc1cc(C(=S)N2CCOCC2)cc(OC)c1OC`, the outcome was inactive. As for `CC1COc2ccccc2N1` (stereo not given), the result was inactive. As for `CCCCCCOC(=O)CC`, the call was inactive. With `CC(C)N(c1ccccc1)C(C)C`, the compound was called inactive.

In the case of `O=C1c2ccccc2C(=O)C1c1ccccc1`, the compound was called inactive. The same measure, in the same setting: the result for `CCCC/C=C/C=C\C=O` reads “inactive”. The same measure, in the same setting: the result for `CN1C(C)(C)CCCC1(C)C` reads “inactive”; that for `CCO[Si](CCCS)(OCC)OCC`, “inactive”.

As to `CC(=O)N[C@@H](CCC(=O)O)C(=O)O`, the result was inactive. Take `COc1ccc(C2CNC(=O)C2)cc1OC1CCCC1` (stereo not given): the outcome was inactive.

Take `CC(CN)CC(C)(C)CCN` (stereo not given): the call was inactive. The same measure, in the same setting: with `CC(CO)c1ccccc1` (stereo not given) the entry was “inactive”; with `COP(=O)(OC)OC(c1ccc(Cl)cc1)P(=O)(OC)OC` (stereo not given), “inactive”. On to `CCn1ccc(NS(=O)(=O)c2ccc(N)cc2)nc1=O`, for which the compound was called inactive. Consider `COCCOC(=O)C1=C(C)NC(C)=C(C(=O)OC(C)C)C1c1cccc([N+](=O)[O-])c1` (stereo not given), for which the outcome was inactive. In the case of `CC1(C)S[C@@H]2[C@H](N=CN3CCCCCC3)C(=O)N2[C@H]1C(=O)O`, the outcome was inactive. Same read-out and setting: with `O=C(OCC(COC(=O)c1cccnc1)(COC(=O)c1cccnc1)COC(=O)c1cccnc1)c1cccnc1` the entry was “inactive”; with `O=C(OCC1(COC(=O)c2cccnc2)CCCC(COC(=O)c2cccnc2)(COC(=O)c2cccnc2)C1O)c1cccnc1`, “inactive”. As to `CO[C@@H]1[C@@H](OC(N)=O)[C@@H](O)[C@H](Oc2ccc3c(O)c(NC(=O)c4ccc(O)c(CC=C(C)C)c4)c(=O)oc3c2C)OC1(C)C`, the compound was classed as inactive.
